SMARCA2 activ: increases SMARCA2 function in MMTV reporter cells; activation, % at 9.1 µM; AID 652017; hit rate 1% among 370,000; MG213 cells, MMTV-luciferase reporter, dexamethasone, overnight; in the data active = activation above about 7.8%;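 also: 0% = vehicle wells and 100% = reference activator wells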
ssDAF-12 act: activators of S. stercoralis DAF-12 nuclear receptor; HEK293 ssDAF-12/GRIP1 lit1-tk-luc reporter, luminescence; % of 3 µM dafachronic acid response; activation, % at 6.8 µM; hit rate 1% among 370,000;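 active = activation above the mean over all tested compounds plus 3 SD, cut at about 0.9% in these data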;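 also: 0% = DMSO-only wells and 100% = 3 µM delta7-dafachronic acid wells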
hcDAF-12 act: activates DAF-12 receptor from parasite H. contortus. AID 652067. HEK293 hcDAF-12 lit1-tk-luc reporter, luminescence; 0% DMSO, 100% Δ7-dafachronic acid. hit rate 1.4% among 370,000. activation, % at 6.8 µM;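 active = activation above the mean of all tested compounds plus 3 SD, cut at about 5.5% in these data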;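 also: 100% = response to 3 µM Δ7-dafachronic acid high control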
DAX1 inh-1: inhibitors of human orphan nuclear receptor DAX1 (NR0B1); HEK293 Gal4-DAX1 luciferase reporter, luminescence; hit rate 0.99% among 340,000; inhibition, % at 6.75 µM; AID 504766; P51843;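 active = inhibition above the mean over all tested compounds plus 3 SD, cut at about 4.2% in these data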;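 also: 0% = DAX1-transfected cells with DMSO and 100% = empty-vector control cells with DMSO; inhibition shows as a rise in luminescence from relieved DAX1 repression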
Target sequence (P51843 207-470 limits assumed): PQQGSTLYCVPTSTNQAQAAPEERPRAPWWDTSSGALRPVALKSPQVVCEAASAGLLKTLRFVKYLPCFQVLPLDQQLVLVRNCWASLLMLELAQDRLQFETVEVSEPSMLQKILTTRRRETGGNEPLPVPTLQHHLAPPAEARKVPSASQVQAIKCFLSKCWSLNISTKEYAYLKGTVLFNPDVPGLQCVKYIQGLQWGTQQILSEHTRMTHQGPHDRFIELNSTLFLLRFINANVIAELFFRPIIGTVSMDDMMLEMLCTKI
hgDAF12 agonist: activates the H. glycines DAF-12 receptor ligand-binding domain | HEK293 GAL4-hgDAF12 UAS-luciferase reporter, agonist luminescence; normalized to butyrate control | activation, % at 6.8 µM | hit rate 1.8% among 370,000;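 active = activation above a cutoff set at the mean of all screened compounds plus 3 SD, cut at about 10% in these data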;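 also: 0% = DMSO wells and 100% = sodium butyrate wells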
DAX1 inh-2: DAX1 (NR0B1) inhibition, primary screen; inhibition, % at 6.8 µM; hit rate 1.1% among 370,000; HEK293T StAR-luciferase reporter, SF-1/DAX-1 repression relief;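 active = inhibition above the mean over all tested compounds plus 3 SD, cut at about 3.6% in these data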;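 also: 0% = DAX-1 cells with DMSO and 100% = cells lacking DAX-1 with DMSO; higher inhibition means more luminescence from relief of DAX-1 repression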
* = called active by the depositor. An excerpt weighted towards active compounds, which were near 4.8% of everything screened.

For O=C1N/C(=C/c2ccc(Br)cc2)C(O)=C1C=NCc1ccccc1 the results were SMARCA2 activ 0, ssDAF-12 act -1, hcDAF-12 act 5.6*, DAX1 inh-1 0, hgDAF12 agonist 2 and DAX1 inh-2 0.
`COc1ccccc1C(=O)N1CCNC(=O)C1CC(=O)Nc1cccc(C)c1` (configuration not stated) gave SMARCA2 activ -3, ssDAF-12 act 0, hcDAF-12 act 2, DAX1 inh-1 0, hgDAF12 agonist 0 and DAX1 inh-2 0.
For COc1ccc2cc(C(=O)NCc3ccco3)c(=Nc3ccc(C(=O)O)cc3)oc2c1 the results were SMARCA2 activ 5, ssDAF-12 act 0, hcDAF-12 act 5, DAX1 inh-1 -1, hgDAF12 agonist 11* and DAX1 inh-2 1.
COc1ccc(-c2nc3c4ccccc4ccn3c2Cc2cccc(Cl)c2)cc1OC was read as SMARCA2 activ 0, ssDAF-12 act 1.1*, hcDAF-12 act 5, hgDAF12 agonist 4 and DAX1 inh-2 -1.
Screening O=C(COc1ccc2c3c(c(=O)oc2c1)CCCC3)NC(Cc1ccc(Cl)cc1)C(=O)O (configuration not stated) returned SMARCA2 activ 0, ssDAF-12 act -1, hcDAF-12 act -1, DAX1 inh-1 4, hgDAF12 agonist -4 and DAX1 inh-2 0.
`CCCC(=O)Nc1ccc(-c2cnc(-c3ccc(NC(=O)CCC)cc3)nc2)cc1` gave SMARCA2 activ -3, ssDAF-12 act -1, hcDAF-12 act 0, DAX1 inh-1 1, hgDAF12 agonist 4 and DAX1 inh-2 0.
CCCOc1ccccc1/C=C(\C#N)C(=O)Nc1cccnc1 was read as SMARCA2 activ -1, ssDAF-12 act -1, hcDAF-12 act 0, DAX1 inh-1 5.0*, hgDAF12 agonist 4 and DAX1 inh-2 0.
`CCOC(=O)c1sc2nc(NC(=O)C3CC3)sc2c1C` gave SMARCA2 activ -2, ssDAF-12 act -1, hcDAF-12 act 2, DAX1 inh-1 1, hgDAF12 agonist 1 and DAX1 inh-2 0.
`CCCc1[nH]n(-c2nc3ccccc3s2)c(=O)c1C=NCCCOC` gave SMARCA2 activ -3, ssDAF-12 act 0, hcDAF-12 act 0, DAX1 inh-1 0, hgDAF12 agonist -1 and DAX1 inh-2 0.
N/C(=N\O)c1ccc(Oc2ccccc2Cl)c([N+](=O)[O-])c1 was read as SMARCA2 activ -2, ssDAF-12 act -2, hcDAF-12 act -1, DAX1 inh-1 5.4*, hgDAF12 agonist 3 and DAX1 inh-2 -1.
Screening NNc1nc2c(-c3cccc(C(F)(F)F)c3)nnn2c2ccccc12 returned SMARCA2 activ -3, ssDAF-12 act 0, hcDAF-12 act 6.5*, DAX1 inh-1 0, hgDAF12 agonist -2 and DAX1 inh-2 0.
Screening O=C(NCCN1CCC(n2c(=O)[nH]c3ccccc32)CC1)c1cccc(Cl)c1 returned SMARCA2 activ -3, ssDAF-12 act -1, hcDAF-12 act -1, hgDAF12 agonist 19* and DAX1 inh-2 0.
For CC(C(=O)NC1CCCc2ccccc21)N1CCN(Cc2ccc3c(c2)OCO3)CC1 (configuration not stated) the results were SMARCA2 activ 4, ssDAF-12 act 1.0*, hcDAF-12 act 2, DAX1 inh-1 -1, hgDAF12 agonist 0 and DAX1 inh-2 0.
Screening COc1ccc2oc(C(=O)NC(C)(C)C)c(C)c2c1 returned SMARCA2 activ 7, ssDAF-12 act -1, hcDAF-12 act 1, DAX1 inh-1 2, hgDAF12 agonist 13* and DAX1 inh-2 3.
Screening COc1cccc(C(=O)NC2=NCCS2)c1 returned SMARCA2 activ 3, ssDAF-12 act 1, hcDAF-12 act 5, DAX1 inh-1 2, hgDAF12 agonist 11* and DAX1 inh-2 3.
For O=C(CN(Cc1ccco1)C(=O)c1cccc(Cl)c1)Nc1c(Cl)cc(Cl)cc1Cl the results were SMARCA2 activ -5, ssDAF-12 act 0, hcDAF-12 act 1, DAX1 inh-1 -1, hgDAF12 agonist 3 and DAX1 inh-2 -1.
C[C@@H]1CN([C@@H](C)CO)C(=O)CCCn2nncc2CO[C@@H]1CN(C)C(=O)NC1CCCCC1 was read as SMARCA2 activ 0, ssDAF-12 act -1, hcDAF-12 act -1, DAX1 inh-1 0, hgDAF12 agonist 3 and DAX1 inh-2 0.
`COc1ccccc1NC(=O)C(=O)N/N=C/c1cccs1` gave SMARCA2 activ 5, ssDAF-12 act -1, hcDAF-12 act 6.2*, DAX1 inh-1 1, hgDAF12 agonist 8 and DAX1 inh-2 1.
For Cc1ccc(-c2nnc(CCC(=O)N(C)Cc3nccs3)o2)s1 the results were SMARCA2 activ 3, ssDAF-12 act 1.9*, hcDAF-12 act 3, DAX1 inh-1 0, hgDAF12 agonist 4 and DAX1 inh-2 0.
Screening CCCc1cc(=O)n2[nH]c(-c3ccc(C)cc3)cc2n1 returned SMARCA2 activ 6, ssDAF-12 act 0, hcDAF-12 act 2, DAX1 inh-1 2, hgDAF12 agonist 6 and DAX1 inh-2 4.0*.
CCC(C(=O)Nc1c(C)cccc1C)n1c(-c2ccc(=O)[nH]c2)nc2ccccc21 (configuration not stated) was read as SMARCA2 activ 0, ssDAF-12 act 1.5*, hcDAF-12 act 5, hgDAF12 agonist 1 and DAX1 inh-2 1.
Clc1ccc(CN2CCN(c3ncccn3)CC2)cc1Cl was read as SMARCA2 activ -2, ssDAF-12 act -2, hcDAF-12 act -1, DAX1 inh-1 -2, hgDAF12 agonist -1 and DAX1 inh-2 0.
`Cc1ccc(C)c(S(=O)(=O)NCC(=O)N2CCCC2)c1` gave SMARCA2 activ 4, ssDAF-12 act -1, hcDAF-12 act 2, DAX1 inh-1 -1, hgDAF12 agonist 2 and DAX1 inh-2 1.
N=C(N)c1ccc(/C=C/c2ccc(C(=N)N)cc2O)cc1 was read as SMARCA2 activ 4, ssDAF-12 act -1, hcDAF-12 act -2, DAX1 inh-1 5.1*, hgDAF12 agonist 2 and DAX1 inh-2 0.
COc1ccc(NC(=O)C(c2ccnc3ccccc23)n2c(=O)c(-c3ccco3)nc3ccccc32)cc1 (configuration not stated) was read as SMARCA2 activ -1, ssDAF-12 act 0, hcDAF-12 act 2, hgDAF12 agonist 2 and DAX1 inh-2 0.
For Cc1ccc(N(CC(=O)NC2CCC(C)CC2)S(=O)(=O)c2cccnc2)cc1 (configuration not stated) the results were SMARCA2 activ -2, ssDAF-12 act -1, hcDAF-12 act 3, DAX1 inh-1 2, hgDAF12 agonist -1 and DAX1 inh-2 1.
For COc1ccc(C(=O)OC(COc2ccccc2)Cn2ccnc2)cc1 (configuration not stated) the results were SMARCA2 activ -2, ssDAF-12 act -2, hcDAF-12 act -2, DAX1 inh-1 0, hgDAF12 agonist 0 and DAX1 inh-2 -1.
Screening CCOn1c(=O)c(-c2cc3ccccc3o2)[n+]([O-])c2ccccc21 returned DAX1 inh-1 1.
Screening Cc1cc(N)ncc1[N+](=O)[O-] returned SMARCA2 activ -2, ssDAF-12 act -1, hcDAF-12 act -1, DAX1 inh-1 4.2*, hgDAF12 agonist -2 and DAX1 inh-2 -1.

Bioassay records as filed in PubChem BioAssay.
